An excerpt weighted towards active compounds, which were near 28% of everything screened.
CYP2C19 inhib: inhibitors of human CYP2C19. P33261. CYP2C19 Supersomes, luciferin-H EGE luminescence, 30 min. inhibition, % at 5 µM. 21% of 96,000 active;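 active means CYP2C19 inhibition above a set limit at 5 µM in the primary screen, cut at about 50% in these data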
Target sequence (P33261 whole entry, looked up): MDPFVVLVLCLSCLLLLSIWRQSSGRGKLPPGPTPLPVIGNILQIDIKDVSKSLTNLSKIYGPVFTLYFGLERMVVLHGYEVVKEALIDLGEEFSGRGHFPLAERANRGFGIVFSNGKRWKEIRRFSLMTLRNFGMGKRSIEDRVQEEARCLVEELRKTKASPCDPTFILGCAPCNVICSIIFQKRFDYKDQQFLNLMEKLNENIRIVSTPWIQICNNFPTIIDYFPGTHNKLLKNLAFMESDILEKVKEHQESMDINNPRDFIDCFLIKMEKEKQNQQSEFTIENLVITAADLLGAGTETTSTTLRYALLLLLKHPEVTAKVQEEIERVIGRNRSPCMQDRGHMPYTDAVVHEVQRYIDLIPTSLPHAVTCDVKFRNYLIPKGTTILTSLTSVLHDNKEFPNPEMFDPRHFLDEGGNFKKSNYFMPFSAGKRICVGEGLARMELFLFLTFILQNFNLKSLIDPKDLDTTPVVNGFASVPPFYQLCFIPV
CYP2C9 inhib: blocks human cytochrome P450 2C9. P11712. 20% of 96,000 active. inhibition, % at 5 µM. CYP2C9 Supersomes, luciferin-H conversion, luminescence;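 active means blocking of liver enzyme CYP2C9 beyond about 50% at 5 µM, limit read from the data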
CD11b adhes inh: inhibitors of human CD11b/CD18 binding to fibrinogen. P05107+P11215. K562 CD11b/CD18 adhesion to fibrinogen, ATPlite luminescence; Mn2+ added to activate the integrin. inhibition, % at 10 µM. 0.54% of 93,000 active. AID 1497;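 active means primary inhibition of 50% or more at 10 µM, then 40% or more on retest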
Mac1 fbg enh: increases human CD11b/CD18 adhesion to fibrinogen. AID 1499. 0.07% of 93,000 active. K562 CD11b/CD18 adhesion to fibrinogen, ATPlite luminescence. activation, % at 10 µM. P05107+P11215;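 active means 10 µM primary screen giving 50% or more activity, confirmed by 40% or more on retest at that dose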
CYP2C9 act: increases human cytochrome P450 2C9 activity; P11712; 1.4% of 96,000 active; activation factor at 5 µM; recombinant CYP2C9, luciferin-H conversion, luminescence; hits give high values; factor 1 = untreated enzyme, 0 = blocked;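 active means activation factor of 2 or more for CYP2C9 at a 5 µM dose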
CYP2C19 activ: cytochrome P450 2C19 (human) activation; recombinant CYP2C19, luciferin-H EGE luminescence; hits give high values; 0 = fully inhibited enzyme, 1 = untreated enzyme; activation factor at 5 µM; 96,000 tested, under 10 active; AID 1025;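 active means activation factor of at least 2 at 5 µM in the primary screen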
Hits are given with their value; i = inactive; nt = no result shown.

SMILES | CYP2C19 inhib | CYP2C9 inhib | CD11b adhes inh | Mac1 fbg enh | CYP2C9 act | CYP2C19 activ
Cc1cccc(C)c1OCCCCc1c(C)n[nH]c1C | 59.9 | 70.1 | i | i | i | i
CSc1nc2ccc(S(=O)(=O)NC3CCCCC3)cc2s1 | 73.5 | i | i | i | i | i
Cc1cc(C)c(-c2cc(NC(=O)CSc3n[nH]c(N)n3)n(-c3ccccc3)n2)cc1C | 94 | 90 | i | i | i | i
O=C(O)c1cc([N+](=O)[O-])c(N2CCCC2)c([N+](=O)[O-])c1 | nt | nt | i | i | nt | nt
CC(C)NC(=O)C1CC(=O)N(C(C)c2ccccc2)C1 (stereo unspecified) | i | i | i | i | i | i
Cc1ccc(NC(=O)CN(C)c2ccc(S(=O)(=O)N3CCN(C)CC3)cn2)cc1 | i | 55.6 | i | i | i | i
Cc1cccc(NC(=O)c2cccc(NS(=O)(=O)c3ccc(Cl)cc3)c2)c1 | 99 | 97 | i | i | i | i
COc1ccc(C(=O)N2CCN=C2SCc2cccnc2)cc1OC | 83 | i | i | i | i | i
Cc1cc(C)c(OCC(=O)Nc2ccccc2N2CCOCC2)c(C)c1 | i | i | i | i | i | i
Cc1ccc(N2CCN(CC3CC=CCC3)CC2)cc1 (stereo unspecified) | 60.2 | i | i | i | i | i
CC(C)NC(=O)CN(C(=O)CCC(=O)Nc1ccccn1)c1ccc(F)c(Cl)c1 | 66 | i | i | i | i | i
Cc1csc(NC(=O)CSc2nnc(-c3cccs3)n2C)n1 | 52 | i | i | i | i | i
COc1cc(S(=O)(=O)N2CCN=C2c2ccccc2)ccc1F | 74 | i | i | i | i | i
COc1ccc2cc3cc(C(=O)NCc4ccc5c(c4)OCO5)oc3nc2c1 | i | 64 | nt | nt | i | i
CCN(CC)C(=O)Cn1nc(-c2ccccc2O)nc1SCC(=O)Nc1ccc(OC)cc1 | i | 68.6 | i | i | i | i
Cc1cc(C(=O)CSc2n[nH]c(N)n2)c(C)n1-c1ccccc1 | 87 | 58 | i | i | i | i
Nc1nc(CSCc2ccccc2)nc(N2CCOCC2)n1 | 92 | i | i | i | i | i
Cc1nnc(NC(=O)C2CCCCC2)s1 | i | i | i | i | i | i
Cc1cc(NC(=O)COC(=O)C2CCN(S(=O)(=O)c3ccc(Cl)cc3)CC2)no1 | i | 62 | i | i | i | i
CN(C)c1ccc(C(=S)N2CCN(c3ccccc3)CC2)cc1 | i | i | i | i | i | i
CCCCn1c2nc3ccccc3nc2c2c(=O)n(CCC(C)C)cnc21 | i | i | i | i | i | i
CCn1c2ccccc2c2cc(NC(=O)COc3ccc(OC)cc3)ccc21 | 65 | i | nt | nt | i | i
Cc1nn(CCOc2ccccc2)c(=O)n1-c1c(F)cccc1F | 85.3 | i | i | i | i | i
COc1cc(OC)c(C#N)c(S(=O)Cc2ccccc2)c1 (stereo unspecified) | 99 | i | i | i | 2.3 | i
O=C(Nc1ccccc1N1CCOCC1)c1ccccc1NS(=O)(=O)c1ccc(F)c(F)c1 | i | 81 | 75 | i | i | i
SMILES | CYP2C19 inhib | CYP2C9 inhib | CD11b adhes inh | Mac1 fbg enh | CYP2C9 act | CYP2C19 activ
Cc1ccccc1-c1c(C)oc2cc(O)ccc2c1=O | i | i | i | i | 2.2 | i
COC(=O)c1oc2ccccc2c1-n1cccc1 | i | i | i | i | i | i
COc1cccc(CN2C(=O)CN(C3CCCCC3)C(=O)C2c2ccc(F)cc2)c1 (stereo unspecified) | i | i | i | i | i | i
Nc1nc(NCc2ccccc2)nc(Nc2ccc(F)cc2)c1[N+](=O)[O-] | i | i | i | i | i | i
CCOC(=O)c1cc2c(nc1N)CC(C)(CC)OC2 (stereo unspecified) | 92 | i | i | i | i | i
COc1ccc(CNC(NC(=O)c2ccccc2)(C(F)(F)F)C(F)(F)F)cc1 | nt | nt | i | i | nt | nt
COc1cc(S(=O)(=O)N2CCN(c3ccccc3F)CC2)ccc1Cl | 99 | 90 | i | i | i | i
Nc1nonc1-c1nc2ccccc2n1Cc1ccc(Cl)cc1 | 75 | 53 | i | i | i | i
c1ccc(Cc2nc(-c3ccccn3)no2)cc1 | i | i | i | i | i | i
CCOC(=O)C1CCCN(CC(=O)/C=C2/N(C)c3ccccc3C2(C)C)C1 (stereo unspecified) | 63.2 | i | i | i | i | i
O=C(Nc1nnc(CC(c2ccccc2)c2ccccc2)s1)c1ccco1 | i | i | i | i | i | i
CNC(=O)CSCCn1c(SCC(=O)NC)nc2ccccc2c1=O | i | i | i | i | i | i
CC(NC(=O)c1cc2ccccc2o1)c1cccs1 (stereo unspecified) | 82.4 | 69.4 | i | i | i | i
CCNc1oc(-c2ccc(OC)cc2)nc1S(=O)(=O)c1ccc(Br)cc1 | i | i | i | i | i | i
COc1ccc(CC(=O)Nc2cccc(C(=O)Nc3ccccc3C(=O)O)c2)cc1OC | nt | nt | i | i | nt | nt
CC(NC(=O)C12CC3CC(C1)CC(n1cncn1)(C3)C2)C12CC3CC(CC(C3)C1)C2 (stereo unspecified) | 68 | 72 | nt | nt | i | i
COc1ccc(/C(O)=C2/C(=O)C(=O)N(Cc3cccnc3)C2c2ccco2)cc1OC (stereo unspecified) | i | i | nt | nt | i | i
CCC(=O)Nc1nnc(CSCc2ccccc2)s1 | i | i | i | i | i | i
O=Nc1c(O)n(Cc2ccc(Cl)c(Cl)c2)c2ccccc12 | 50.7 | 61.5 | nt | nt | i | i
O=C1CCCC(=O)C1=Cc1c[nH]c2ccccc12 | i | i | i | i | i | i
COc1ccc2cc(CN(CC3COCCO3)S(=O)(=O)c3c(C)cc(C)cc3C)c(=O)[nH]c2c1 (stereo unspecified) | i | i | i | i | i | i
CC(C)(C)NC(=S)NCc1cccnc1 | i | i | nt | nt | i | i
CCCNS(=O)(=O)c1ccc(OCC(=O)Nc2ccc3c(c2)OCCO3)cc1 | i | 70 | i | i | i | i
CCOC(=O)Cc1nnc(NC(=O)c2cccc(OCC)c2)s1 | i | i | i | i | i | i
COc1ccc(CC(=O)OCC(=O)NCCc2ccccc2)cc1OC | nt | nt | i | i | nt | nt
Cc1c(Cl)c(C(=O)N2CCCc3ccccc32)nn1C | i | i | i | i | i | i
COc1ccc(CCNC(=O)CSc2nc(C)nc3c2c(=O)n(C)c(=O)n3C)cc1OC | i | i | i | i | i | i
Cc1cc(C(=O)COC(=O)c2ccc3c(c2)OCO3)c(C)n1Cc1cccs1 | i | i | i | i | i | i
CS(=O)(=O)N(CC(=O)NC1CCCCC1)c1cccc(Cl)c1 | i | i | i | i | i | i
Cc1ccc(N=C2SC(C(=O)Nc3ccc(OC(F)(F)F)cc3)C(N)=C2C(=O)Nc2c(C)cc(C)cc2C)cc1 (stereo unspecified) | nt | nt | i | i | nt | nt
